The record followed here is PubChem BioAssay (Tox21).

Assay [1] deals with Thyrotropin receptor (Homo sapiens) (UniProt P16473). The experiment in a line: qHTS assay to identify small molecule antagonists of the thyroid stimulating hormone receptor (TSHR) signaling pathway (AID 1259385; calls by dose curve; further: nearly all actives have a fitted effect of over 20% in size). In a few lines:
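Antagonist mode: compound-treated TSHR-expressing HEK293 cells were stimulated with 1.5 ng/mL TSH (final) in presence of Ro20-1724 for 30 min at RT. HTRF cAMP detection after 1 h; each compound tested at 15 concentrations, triplicate.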
On the technique in general: In qHTS, concentration-response curves come from the screen itself.

Assay [2] can be described thus: qHTS assay to identify small molecule agonists of the estrogen receptor alpha (ER-alpha) signaling pathway in the presence of an antagonist - cell viability counter screen (AID 1259386).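 Further: cells exposed to compounds for 22 h at 37 °C before the viability read; nearly all actives have a fitted effect of over 30% in size.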 Further: potency means the concentration at half of the fitted maximal effect. In a few lines:
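Cytotoxicity was measured in parallel with the ERE-luciferase agonist screen, in the same wells. The cells were VM7Luc4E2, which endogenously express ER-alpha, and treatment was with compounds plus 10.0nM ICI-182,780 for 22hr.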

Assay [3] deals with Progesterone receptor (Homo sapiens) (UniProt P06401). Kind of assay: qHTS assay to identify small molecule antagonists of the progesterone receptor (PR) signaling pathway (AID 1346795; active means well fitted inhibition curve with a large enough effect in the signal ratio in the repeat runs, not every such curve was filed as active; the % refers to the signal ratio). In a few lines:
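PR-UAS-bla HEK293T cells carrying a UAS-driven beta-lactamase reporter were plated in medium with 2% charcoal-stripped FBS and rested 6 hr at 37C. Compounds were added with 1 nM R5020 (final) for 16 hr, then FRET substrate loaded 2 hr at room temperature.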

Assay [4] can be described thus: qHTS assay to identify small molecule antagonists of the progesterone receptor (PR) signaling pathway - cell viability counter screen (AID 1346798). Further: nearly all actives have a fitted effect of over 50% in size. Further: potency means the concentration at half of the fitted maximal effect. In short, it runs like this: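 PR-UAS-bla HEK293T cells in medium with 2% charcoal-stripped FBS were treated with compounds plus R5020 for 16 hr at 37C. Cell viability was then read by CellTiter-Glo luminescence after 30 min at room temperature in the same wells.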

Assay [5] can be described thus: qHTS assay to identify small molecule agonists of the progesterone receptor (PR) signaling pathway - cell viability counter screen (AID 1346799; calls by dose curve; further: nearly all actives have a fitted effect of over 45% in size; further: potency means the concentration at half of the fitted maximal effect). In short, it runs like this:
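PR-UAS-bla HEK293T cells, 3,000 per well in medium with 2% charcoal-stripped FBS, were preincubated 6 hr at 37C, then exposed to compounds for 16 hr; viability was read as CellTiter-Glo luminescence after 30 min at room temperature.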

Assay [6] in a line: qHTS assay to identify small molecule antagonists of the TGF-beta/Smad signaling pathway - cell viability counter screen (AID 1346824). Further: nearly all actives have a fitted effect of over 50% in size. In short, it runs like this:
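Cytotoxicity counter-screen run in the same wells as the beta-lactamase Smad reporter read: CellTiter-Glo luminescence after 30 min at room temperature. HEK 293T SBE-bla cells had 5 hr compound exposure at 37 C with TGF-beta1 (0.25 ng/mL stock).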

Assay [7] can be described thus: qHTS assay to identify small molecule agonists of the TGF-beta/Smad signaling pathway - cell viability counter screen (AID 1346829). Further: top concentration of the series differs between compounds; nearly all actives have a fitted effect of over 45% in size. In short, it runs like this:
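Tox21 qHTS format: SBE-bla HEK 293T cells treated with DMSO-dissolved compounds for 5 hr; CellTiter-Glo luminescence after 30 min at room temperature.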

Assay [8] in a line: qHTS assay to identify small molecule agonists of the TGF-beta/Smad signaling pathway (AID 1346859; active means well fitted activation curve with a large enough effect in the signal ratio in the repeat runs, not every such curve was filed as active; the % refers to the signal ratio; further: series mostly up to about 77 µM). In short, it runs like this: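 HEK 293T cells stably carrying a beta-lactamase reporter driven by the Smad binding element were seeded overnight, exposed to DMSO-dissolved compounds for 5 hr at 37 C, 5% CO2, then loaded with FRET substrate for 2 hr at room temperature.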
Assay [9] has as its target Thyrotropin-releasing hormone receptor (Homo sapiens) (UniProt P34981). Kind of assay: qHTS assay to identify small molecule antagonists of the thyrotropin-releasing hormone receptor (TRHR) signaling pathway (AID 1346877; active means well fitted inhibition curve with a large enough effect in the repeat runs, not every such curve was filed as active; further: series mostly up to about 51 µM). In short, it runs like this:
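Antagonism is measured as suppression of the calcium response to 1 nM TRH in TRHR-HEK293 cells that have been dye-loaded for 2 h at 37 °C after overnight plating. Each compound is tested at 15 concentrations in triplicate.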

Assay [10] has the same target. Kind of assay: qHTS assay to identify small molecule agonists of the thyrotropin-releasing hormone receptor (TRHR) signaling pathway (AID 1346891; calls by dose curve; further: series mostly up to about 58 µM). In a few lines: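 TRHR-expressing HEK293 cells were plated 18 h at 37 °C/5% CO2, loaded with calcium dye 2 h at 37 °C, then given compound in DMSO; fluorescence was read kinetically for 3 min at 1 s intervals.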
Assay [11] in a line: Human pregnane X receptor (PXR) small molecule agonists, qHTS cell viability counter screen (AID 1346977). Further: nearly all actives have a fitted effect of over 50% in size. In short, it runs like this: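 PXR-Luc HepG2 cells in medium with 5% charcoal-stripped FBS were pre-incubated 5hr, then exposed to compounds for 24hr at 37C. Viability was read in the same wells by CellTiter-Fluor fluorescence, reagent added after 23hr with a 1hr incubation.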

A short description of assay [12]: Caspase-3/7 induction in HepG2 cells by small molecules, qHTS assay (AID 1346978). Further: nearly all actives have a fitted effect of over 15% in size. In short, it runs like this: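 Caspase-3/7 induction was measured by Caspase-Glo 3/7 luminescence (30 min, room temperature) after a 17 hr compound exposure of wild-type HepG2 cells seeded at 2,000 per well and pre-incubated 5 hr.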
Assay [13] in a line: Caspase-3/7 induction in CHO-K1 cells by small molecules, qHTS assay (AID 1346980). Further: nearly all actives have a fitted effect of over 15% in size. In short, it runs like this: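 Luminescent Caspase-Glo 3/7 read (30min, room temperature) quantified apoptosis induction. Cells were wild-type CHO-K1, treated with compound for 17hr at 37 C and 5% CO2.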
The nature of assay [14]: Caspase-3/7 induction in HepG2 cells by small molecules, qHTS cell viability counter screen (AID 1346981). Further: nearly all actives have a fitted effect of over 30% in size. Further: potency means the concentration at half of the fitted maximal effect. In a few lines: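 Cell viability is measured as a cytotoxicity counter screen alongside the Caspase-Glo 3/7 readout in identical wells. Wild-type HepG2 cells are treated with test compounds for 16 hr at 37 C before CellTiter-Fluor addition and a 1-hr incubation.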

Assay [15] addresses Nuclear receptor subfamily 1 group I member 2 (Homo sapiens) (UniProt O75469). Kind of assay: Human pregnane X receptor (PXR) small molecule agonists, qHTS assay (AID 1346982). Further: nearly all actives have a fitted effect of over 35% in size. Further: potency means the concentration at half of the fitted maximal effect. In short, it runs like this: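 Cells: HepG2 stably carrying PXR-Luc. Medium held 5% charcoal-stripped FBS. Compounds in DMSO added after 5 hr plating, incubated 24 hr, then luminescence quantified with ONE-Glo.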

In assay [16] the target is Progesterone receptor (Homo sapiens) (UniProt P06401). The experiment in a line: qHTS assay to identify small molecule agonists of the progesterone receptor (PR) signaling pathway (AID 1346784; calls by dose curve; further: nearly all actives have a fitted effect of over 30% in size). In a few lines: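 PR-UAS-bla HEK 293T cells carrying a UAS-driven beta-lactamase reporter were seeded in medium with 2% charcoal-stripped FBS, preincubated 6 hr at 37C, then exposed to compounds in DMSO for 16 hr; agonism was read by LiveBLAzer B/G FRET fluorescence.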

Assay [17] is described as follows: Caspase-3/7 induction in CHO-K1 cells by small molecules, qHTS cell viability counter screen (AID 1346979). Further: nearly all actives have a fitted effect of over 35% in size. Further: potency means the concentration at half of the fitted maximal effect. In a few lines:
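Wild-type CHO-K1 cells were seeded at 1,500 per well, rested 5hr at 37 C, then exposed to compounds in DMSO. After 16hr, CellTiter-Fluor reagent was added and fluorescence read 1hr later as the viability measure.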

Assay [18] addresses Nuclear receptor subfamily 1 group I member 2 (Rattus norvegicus) (UniProt Q9R1A7). The experiment in a line: Rat pregnane X receptor (rPXR) activation by small molecules, qHTS assay (AID 1346983). Further: nearly all actives have a fitted effect of over 20% in size. The conditions noted are these: rPXR luciferase reporter cells, One-Glo luminescence, 24 h; max activation: stronger effect = higher value. In short, it runs like this: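 Luminescent readout (One-Glo luciferase, 30 min room temperature) followed 24 hr compound treatment at 37 C of rPXR cells plated 2,000 per well and preincubated 5hr; qHTS format with compounds delivered in DMSO.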

Assay [19] addresses Nuclear receptor subfamily 1 group I member 2 (Homo sapiens) (UniProt O75469). The experiment in a line: CYP3A4 induction through human pregnane X receptor (PXR) by small molecules, qHTS assay (AID 1346984). Further: nearly all actives have a fitted effect of over 40% in size. In short, it runs like this: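 Quantitative HTS in DPX-2 cells, i.e. HepG2 transfected with PXR response element and CYP3A4-promoter luciferase. Compounds in DMSO incubated 24hr at 37C; then P450-Glo CYP3A4 substrate, 3uM final, 3hr; One-Glo luminescence.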

For assay [20] the target is unchanged. The experiment in a line: Human pregnane X receptor (PXR) activation by small molecules, qHTS assay (AID 1346985). Further: nearly all actives have a fitted effect of over 40% in size. In a few lines:
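DPX-2 cells (HepG2 co-transfected with a PXR response element and a CYP3A4-promoter luciferase construct) were seeded at 2,000 per well, rested 5 hr at 37C, then exposed to DMSO-dissolved compounds for 24 hr. Activation was read as luciferase luminescence.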

Unmarked numbers belong to inactive results. Results filed as inconclusive are left out. Active and inactive are the calls of the source. Unless noted, the call rests on the fitted dose curve; in most records, active means well fitted curve in the direction sought with a large enough effect in the repeat runs; inconclusive means weak or mixed curves; inactive means no such curve, though single readings can be large; an effect the other way counts as inactive or inconclusive.
On the % scale 0 is the no-effect control and ±100 the full control effect.

Chain of Progesterone receptor (Homo sapiens) (P06401 whole entry, looked up): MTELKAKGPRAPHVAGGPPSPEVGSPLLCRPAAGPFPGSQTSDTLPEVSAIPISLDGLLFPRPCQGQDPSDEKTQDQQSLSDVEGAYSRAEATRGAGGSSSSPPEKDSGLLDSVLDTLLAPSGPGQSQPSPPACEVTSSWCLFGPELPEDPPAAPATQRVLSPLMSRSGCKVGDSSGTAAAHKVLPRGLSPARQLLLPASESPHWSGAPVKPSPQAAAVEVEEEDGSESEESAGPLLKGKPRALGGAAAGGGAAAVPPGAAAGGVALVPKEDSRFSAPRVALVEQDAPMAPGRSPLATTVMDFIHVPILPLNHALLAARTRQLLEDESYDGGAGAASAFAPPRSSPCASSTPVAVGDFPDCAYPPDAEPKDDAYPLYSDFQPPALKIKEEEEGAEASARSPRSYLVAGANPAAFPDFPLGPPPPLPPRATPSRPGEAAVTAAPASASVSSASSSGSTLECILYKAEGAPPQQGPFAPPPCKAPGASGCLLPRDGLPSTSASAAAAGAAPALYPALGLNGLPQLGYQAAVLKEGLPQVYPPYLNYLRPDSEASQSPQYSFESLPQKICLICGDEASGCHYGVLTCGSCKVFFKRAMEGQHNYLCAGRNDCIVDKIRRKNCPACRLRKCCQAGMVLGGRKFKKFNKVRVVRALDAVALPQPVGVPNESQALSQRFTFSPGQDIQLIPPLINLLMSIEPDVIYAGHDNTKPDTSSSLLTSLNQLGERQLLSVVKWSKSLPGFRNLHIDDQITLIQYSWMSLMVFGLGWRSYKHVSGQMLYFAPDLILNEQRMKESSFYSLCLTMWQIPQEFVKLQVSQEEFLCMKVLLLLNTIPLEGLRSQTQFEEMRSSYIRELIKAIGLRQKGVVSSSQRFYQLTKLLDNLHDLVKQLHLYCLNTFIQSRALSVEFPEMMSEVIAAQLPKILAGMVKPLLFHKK
Chain of Nuclear receptor subfamily 1 group I member 2 (Homo sapiens) (O75469 whole entry, looked up): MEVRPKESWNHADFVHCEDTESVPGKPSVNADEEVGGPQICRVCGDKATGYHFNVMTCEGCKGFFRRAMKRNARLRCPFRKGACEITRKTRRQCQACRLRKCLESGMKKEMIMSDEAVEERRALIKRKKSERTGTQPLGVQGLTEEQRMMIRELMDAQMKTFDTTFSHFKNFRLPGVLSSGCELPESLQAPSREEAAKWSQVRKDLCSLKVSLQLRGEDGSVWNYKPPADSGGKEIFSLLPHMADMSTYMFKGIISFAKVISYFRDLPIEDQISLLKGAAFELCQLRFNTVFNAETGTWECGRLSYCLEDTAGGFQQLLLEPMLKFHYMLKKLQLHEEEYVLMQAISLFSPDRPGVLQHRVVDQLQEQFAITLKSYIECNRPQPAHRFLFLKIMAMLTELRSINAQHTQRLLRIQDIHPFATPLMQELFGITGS
Chain of Thyrotropin-releasing hormone receptor (Homo sapiens) (P34981 whole entry, looked up): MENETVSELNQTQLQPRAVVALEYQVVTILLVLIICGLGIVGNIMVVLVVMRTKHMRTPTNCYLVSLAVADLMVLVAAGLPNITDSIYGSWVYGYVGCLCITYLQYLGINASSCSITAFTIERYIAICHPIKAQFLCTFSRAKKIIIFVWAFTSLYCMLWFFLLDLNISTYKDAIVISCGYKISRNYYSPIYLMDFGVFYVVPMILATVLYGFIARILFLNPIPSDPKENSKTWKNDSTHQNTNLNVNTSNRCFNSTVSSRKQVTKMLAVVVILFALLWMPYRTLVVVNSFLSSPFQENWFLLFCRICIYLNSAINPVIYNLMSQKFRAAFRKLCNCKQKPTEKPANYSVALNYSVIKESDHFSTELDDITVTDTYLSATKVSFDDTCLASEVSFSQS
Chain of Thyrotropin receptor (Homo sapiens) (P16473 whole entry, looked up): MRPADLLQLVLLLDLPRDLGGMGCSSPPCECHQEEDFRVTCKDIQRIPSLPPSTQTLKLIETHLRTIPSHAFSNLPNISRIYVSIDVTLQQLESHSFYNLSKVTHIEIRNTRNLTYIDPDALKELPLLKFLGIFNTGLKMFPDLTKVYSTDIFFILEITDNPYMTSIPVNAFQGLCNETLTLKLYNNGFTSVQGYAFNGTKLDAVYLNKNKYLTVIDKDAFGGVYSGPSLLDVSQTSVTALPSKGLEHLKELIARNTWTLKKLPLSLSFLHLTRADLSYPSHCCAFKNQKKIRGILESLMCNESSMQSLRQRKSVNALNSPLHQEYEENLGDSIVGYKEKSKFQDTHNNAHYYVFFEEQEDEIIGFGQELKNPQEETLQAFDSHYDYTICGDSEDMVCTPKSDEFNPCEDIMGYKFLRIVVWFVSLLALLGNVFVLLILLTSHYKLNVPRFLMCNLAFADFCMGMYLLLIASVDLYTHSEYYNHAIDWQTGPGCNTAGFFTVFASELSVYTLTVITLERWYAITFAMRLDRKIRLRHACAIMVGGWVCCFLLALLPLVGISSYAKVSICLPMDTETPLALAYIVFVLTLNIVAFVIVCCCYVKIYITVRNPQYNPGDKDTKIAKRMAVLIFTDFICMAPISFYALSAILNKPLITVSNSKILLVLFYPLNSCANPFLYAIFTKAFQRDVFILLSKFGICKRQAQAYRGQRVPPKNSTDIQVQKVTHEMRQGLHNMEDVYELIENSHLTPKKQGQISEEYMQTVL
Chain of Nuclear receptor subfamily 1 group I member 2 (Rattus norvegicus) (Q9R1A7 whole entry, looked up): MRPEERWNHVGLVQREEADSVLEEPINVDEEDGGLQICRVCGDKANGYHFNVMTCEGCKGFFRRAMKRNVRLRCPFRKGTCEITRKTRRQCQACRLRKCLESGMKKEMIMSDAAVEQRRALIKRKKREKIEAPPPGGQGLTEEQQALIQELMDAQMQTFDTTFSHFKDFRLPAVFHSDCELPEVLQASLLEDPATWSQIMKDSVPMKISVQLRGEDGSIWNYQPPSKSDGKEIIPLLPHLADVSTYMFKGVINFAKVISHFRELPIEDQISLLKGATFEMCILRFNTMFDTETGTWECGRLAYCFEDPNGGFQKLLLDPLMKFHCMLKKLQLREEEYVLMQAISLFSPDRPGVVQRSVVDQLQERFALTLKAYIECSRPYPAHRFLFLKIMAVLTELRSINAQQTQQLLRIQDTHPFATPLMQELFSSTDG

In the case of `ClC1=C(Cl)C1(Cl)Cl`, the Potency entry in [1], in assay [2], in assay [3], in assay [4], in [5] and in assay [7] was “inactive” each time. The Potency entry in [8], in assay [11], in assay [12], in assay [14] and in assay [15] was “inactive” each time. Further, the outcome in [6], in [9], in assay [10] and in [13] was inactive.
As to `Cc1cc([N+](=O)[O-])ccc1N`, the Potency result in assay [1], in assay [16], in assay [5] and in assay [8] was “inactive” throughout. Also, the Potency in assay [2] is 47.9 µM (active); in assay [17], 53.8 µM (active); in assay [14] it was 33.9 µM (active). The result in [6] and in [13] was inactive.
With `Nc1ccc(NC(=O)c2ccc(N)cc2)cc1`, the Potency entry in assay [2], in assay [3], in [4], in assay [7], in assay [8] and in assay [11] was “inactive” throughout. The Potency result in [12], in assay [17], in assay [14] and in assay [15] was “inactive” each time. Further, the Potency in assay [5] is 54.5 µM (active). In addition, the compound was classed as inactive in [6], in [9], in assay [10] and in assay [13].
For `CC(C)Cc1ccc(CC(=O)O)cc1`, the Potency entry in assay [2], in assay [16], in [7], in [8], in [11] and in [12] was “inactive” throughout. Further, the Potency result in assay [14], in assay [15], in assay [19] and in assay [20] was “inactive” throughout. The Potency in assay [4] is 29.8 µM (active). For the same compound, the compound was classed as inactive in assay [6], in [9], in assay [10] and in assay [13]. Further, the max activation in [18] was -5.33%.
On to `O=C(O)CCC(=O)OC[C@@H](NC(=O)C(Cl)Cl)[C@H](O)c1ccc([N+](=O)[O-])cc1`, for which the Potency result in assay [2], in assay [16], in [3], in [4], in [5] and in [7] was “inactive” in each case. Besides, the Potency entry in [8], in assay [11], in assay [12], in [17], in [14] and in assay [15] was “inactive” throughout. Moreover, the call in assay [9], in [10] and in assay [13] was inactive.
Turning to `Cc1ccc(N(CCO)CCO)cc1`, the Potency result in assay [2], in [16], in assay [3], in [4], in assay [5] and in [7] was “inactive” in each case. The Potency entry in assay [8], in [11], in assay [12], in assay [17] and in assay [15] was “inactive” in each case. Also, the call in [6] and in assay [13] was inactive.
`CC(C)COC(=O)c1ccc(O)cc1`: the Potency result in assay [2], in assay [16], in assay [4], in [7], in assay [8] and in assay [11] was “inactive” each time. The Potency result in assay [12] and in assay [14] was “inactive” each time. Further, the compound was classed as inactive in assay [6], in assay [9], in [10] and in assay [13]. Also, the Potency in [15] was 3.06 µM (active).
